Test results published in PubChem BioAssay AID1159580 (chemical genetic matrix, 2015).
Several values for one entry are separate records, joined by “and”; a condition that tells them apart may be missing. Equal values may be shown once. In all, about 5,500 compounds went through this assay and about 2,000 (36%) were called active. Roughly 18% stayed inconclusive and do not appear here. No stated cut-off is given here; in the data, active means normalized growth mostly below about 0.91 (no sharp cut-off); inconclusive means no clear call, values can overlap the other calls; inactive means mostly above about 0.92. Some of the results follow.

Assay: chemical genetic growth profiling, strain panel (AID 1159580);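 further: tested at 20 µM; growth read once vehicle control cultures reached saturation at 30 °C; 1 = growth at the plate median or of vehicle wells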
Conditions: growth OD
[1] = S. cerevisiae deletion strains, locus YAL013W, strain DEP1, stronger effect = lower value
[2] = S. cerevisiae deletion strains, locus YBR229C, strain ROT2, stronger effect = lower value
[3] = S. cerevisiae deletion strains, locus YDL101C, strain DUN1, stronger effect = lower value
[4] = S. cerevisiae deletion strains, locus YDR150W, strain NUM1, stronger effect = lower value
[5] = S. cerevisiae deletion strains, locus YEL061C, strain CIN8, stronger effect = lower value
[6] = S. cerevisiae deletion strains, locus YGR078C, strain PAC10, stronger effect = lower value
[7] = S. cerevisiae deletion strains, locus YHR030C, strain SLT2, stronger effect = lower value
[8] = S. cerevisiae deletion strains, locus YJR043C, strain POL32, stronger effect = lower value
[9] = S. cerevisiae deletion strains, locus YJR075W, strain HOC1, stronger effect = lower value
[10] = S. cerevisiae deletion strains, locus YKL190W, strain CNB1, stronger effect = lower value
[11] = S. cerevisiae deletion strains, locus YLR039C, strain RIC1, stronger effect = lower value
[12] = S. cerevisiae deletion strains, locus YLR262C, strain YPT6, stronger effect = lower value
[13] = S. cerevisiae deletion strains, locus YNL322C, strain KRE1, stronger effect = lower value
[14] = S. cerevisiae deletion strains, locus YPL055C, strain LGE1, stronger effect = lower value
[15] = S. cerevisiae deletion strains, locus YPL241C, strain CIN2, stronger effect = lower value
[16] = S. cerevisiae deletion strains, locus YMR307W, strain GAS1, stronger effect = lower value

Measured: normalized growth

Cc1noc(C)c1C(=O)N1CCN(c2ncc(C(F)(F)F)cc2Cl)CC1
inactive: [1] 0.994 | [2] 0.988 | S. cerevisiae deletion strains, locus YCL061C, strain MRC1, stronger effect = lower value 0.993 | [3] 0.977 | [4] 0.897 | [5] 0.975 | [6] 0.994 | [7] 1.07 | S. cerevisiae deletion strains, locus YHR087W, strain rtc3, stronger effect = lower value 0.975 | [8] 0.998 | [9] 0.972 | [10] 1 | [11] 0.995 | S. cerevisiae deletion strains, locus YLR058C, strain SHM2 (second series), stronger effect = lower value 1 | S. cerevisiae deletion strains, locus YLR085C, strain ARP6, stronger effect = lower value 0.982 | [12] 0.979 | S. cerevisiae deletion strains, locus YML094W, strain GIM5, stronger effect = lower value 0.968 | S. cerevisiae deletion strains, locus YMR219W, strain ESC1, stronger effect = lower value 1 | S. cerevisiae deletion strains, locus YMR263W, strain SAP30, stronger effect = lower value 1.01 | S. cerevisiae deletion strains, locus YNL128W, strain TEP1, stronger effect = lower value 0.99 | S. cerevisiae deletion strains, locus YNL153C, strain GIM3, stronger effect = lower value 0.986 | S. cerevisiae deletion strains, locus YNL298W, strain CLA4 (second series), stronger effect = lower value 1.02 | [13] 0.989 | S. cerevisiae deletion strains, locus YNR030W, strain Alg12, stronger effect = lower value 0.97 | S. cerevisiae deletion strains, locus YOL006C, strain TOP1, stronger effect = lower value 0.99 | [14] 0.933 | [15] 1.1 | S. cerevisiae deletion strains, locus YPR135W, strain CTF4, stronger effect = lower value 0.942 | S. cerevisiae strains, strain wild type, stronger effect = lower value 0.993

c1cnc(N2CCN(Cc3ccc4c(c3)OCO4)CC2)nc1
inactive: [1] 0.95 | S. cerevisiae deletion strains, locus YAL040C, strain CLN3, stronger effect = lower value 0.967 | S. cerevisiae deletion strains, locus YCL061C, strain MRC1 (second series), stronger effect = lower value 0.982 | [4] 0.996 | S. cerevisiae deletion strains, locus YDR363W, strain ESC2, stronger effect = lower value 0.988 | S. cerevisiae deletion strains, locus YER002W, strain NOP16, stronger effect = lower value 0.988 | [6] 0.993 | [16] 0.999 | S. cerevisiae deletion strains, locus YNL175C, strain NOP13, stronger effect = lower value 1 | S. cerevisiae deletion strains, locus YNL197C, strain WHI3, stronger effect = lower value 0.976 | S. cerevisiae deletion strains, locus YNL224C, strain SQS1, stronger effect = lower value 0.985 | [13] 0.979 | S. cerevisiae deletion strains, locus YOR083W, strain WHI5 (second series), stronger effect = lower value 0.985 | [14] 0.991

O=C(COc1ccc(Cl)cc1)N1CCN(Cc2ccc3c(c2)OCO3)CC1
active: S. cerevisiae deletion strains, locus YDR502C, strain sam2, stronger effect = lower value 0.908 | S. cerevisiae deletion strains, locus YGR135W, strain pre9, stronger effect = lower value 0.825 | S. cerevisiae deletion strains, locus YMR223W, strain ubp8, stronger effect = lower value 0.898 | S. cerevisiae deletion strains, locus YNL307C, strain MCK1, stronger effect = lower value 0.9 | S. cerevisiae deletion strains, locus YOR184W, strain ser1, stronger effect = lower value 0.845
0.773 (active) and 0.983 (inactive): S. cerevisiae deletion strains, locus YJL095W, strain BCK1, stronger effect = lower value
inactive: [1] 0.989 | S. cerevisiae deletion strains, locus YBR021W, strain FUR4, stronger effect = lower value 0.977 | [2] 0.98 | S. cerevisiae deletion strains, locus YCL029C, strain bik1, stronger effect = lower value 0.979 | S. cerevisiae deletion strains, locus YDL035C, strain GPR1, stronger effect = lower value 0.93 | S. cerevisiae deletion strains, locus YDL074C, strain BRE1, stronger effect = lower value 1 | [3] 0.985 | S. cerevisiae deletion strains, locus YDL134C, strain PPH21, stronger effect = lower value 0.958 | S. cerevisiae deletion strains, locus YDL185W, strain tfp1, stronger effect = lower value 0.962 | S. cerevisiae deletion strains, locus YDL192W, strain arf1, stronger effect = lower value 0.945 | S. cerevisiae deletion strains, locus YDR101C, strain arx1, stronger effect = lower value 1.01 | [4] 0.976 | S. cerevisiae deletion strains, locus YDR162C, strain NBP2, stronger effect = lower value 0.918 | S. cerevisiae deletion strains, locus YDR318W, strain mcm21, stronger effect = lower value 0.921 | S. cerevisiae deletion strains, locus YDR388W, stronger effect = lower value 0.972 | [5] 0.985 | S. cerevisiae deletion strains, locus YER110C, stronger effect = lower value 0.962 | S. cerevisiae deletion strains, locus YER155C, strain BEM2, stronger effect = lower value 1.02 | S. cerevisiae deletion strains, locus YER167W, strain BCK2, stronger effect = lower value 0.987 | S. cerevisiae deletion strains, locus YGL078C, strain dbp3, stronger effect = lower value 1 | S. cerevisiae deletion strains, locus YGL086W, strain mad1, stronger effect = lower value 0.973 | S. cerevisiae deletion strains, locus YGL248W, strain PDE1, stronger effect = lower value 0.983 | [6] 0.952 | S. cerevisiae deletion strains, locus YGR252W, strain gcn5, stronger effect = lower value 0.938 | [7] 0.954 and 0.981 | S. cerevisiae deletion strains, locus YHR079C, strain IRE1 (second series), stronger effect = lower value 0.977 | S. cerevisiae deletion strains, locus YHR079C, strain IRE1, stronger effect = lower value 0.972 | S. cerevisiae deletion strains, locus YHR094C, strain hxt1, stronger effect = lower value 0.978 | S. cerevisiae deletion strains, locus YHR129C, strain ARP1, stronger effect = lower value 0.977 | S. cerevisiae deletion strains, locus YHR200W, strain rpn10, stronger effect = lower value 0.976 | S. cerevisiae deletion strains, locus YIL066C, strain RNR3, stronger effect = lower value 0.887 | S. cerevisiae deletion strains, locus YIL073C, strain SPO22, stronger effect = lower value 0.827 | S. cerevisiae deletion strains, locus YIL125W, strain kgd1, stronger effect = lower value 1 | S. cerevisiae deletion strains, locus YIR030C, strain dcg1, stronger effect = lower value 0.973 | S. cerevisiae deletion strains, locus YJL134W, strain LCB3, stronger effect = lower value 0.977 | S. cerevisiae deletion strains, locus YJL168C, strain set2, stronger effect = lower value 0.98 | S. cerevisiae deletion strains, locus YJL187C, strain SWE1 (second series), stronger effect = lower value 0.932 | [8] 1.08 | S. cerevisiae deletion strains, locus YJR066W, strain TOR1, stronger effect = lower value 0.916 | [9] 0.943 | S. cerevisiae deletion strains, locus YKL009W, strain mrt4, stronger effect = lower value 0.987 | S. cerevisiae deletion strains, locus YKL068W, stronger effect = lower value 0.983 | S. cerevisiae deletion strains, locus YKL085W, strain MDH1 (second series), stronger effect = lower value 0.98 | S. cerevisiae deletion strains, locus YKL085W, strain MDH1, stronger effect = lower value 0.98 | [10] 0.976 | S. cerevisiae deletion strains, locus YKR001C, strain vps1, stronger effect = lower value 1.04 | [11] 0.738 | S. cerevisiae deletion strains, locus YLR058C, strain SHM2, stronger effect = lower value 0.962 | S. cerevisiae deletion strains, locus YLR102C, strain apc9, stronger effect = lower value 0.986 | S. cerevisiae deletion strains, locus YLR113W, strain HOG1, stronger effect = lower value 1 | [12] 0.668 | S. cerevisiae deletion strains, locus YLR268W, strain sec22, stronger effect = lower value 0.911 | S. cerevisiae deletion strains, locus YLR330W, strain CHS5, stronger effect = lower value 0.979 | S. cerevisiae deletion strains, locus YLR342W, strain FKS1 (second series), stronger effect = lower value 0.902 | S. cerevisiae deletion strains, locus YLR371W, strain rom2, stronger effect = lower value 0.985 | S. cerevisiae deletion strains, locus YLR418C, strain cdc73, stronger effect = lower value 0.864 | S. cerevisiae deletion strains, locus YML016C, strain PPZ1, stronger effect = lower value 0.97 | S. cerevisiae deletion strains, locus YML032C, strain rad52, stronger effect = lower value 0.952 | S. cerevisiae deletion strains, locus YML124C, strain tub3, stronger effect = lower value 0.998 | S. cerevisiae deletion strains, locus YMR078C, strain ctf18, stronger effect = lower value 0.971 | [16] 1.01 | S. cerevisiae deletion strains, locus YNL067W, strain RPL9B, stronger effect = lower value 0.957 | S. cerevisiae deletion strains, locus YNL183C, strain NPR1, stronger effect = lower value 0.918 | S. cerevisiae deletion strains, locus YNL233W, strain BNI4, stronger effect = lower value 0.941 | S. cerevisiae deletion strains, locus YNL250W, strain rad50, stronger effect = lower value 0.981 | S. cerevisiae deletion strains, locus YNL271C, strain bni1, stronger effect = lower value 0.988 | S. cerevisiae deletion strains, locus YNL298W, strain CLA4, stronger effect = lower value 0.983 | [13] 0.976 | S. cerevisiae deletion strains, locus YNR052C, strain pop2, stronger effect = lower value 0.943 | S. cerevisiae deletion strains, locus YOL012C, strain htz1 1.78 | S. cerevisiae deletion strains, locus YOL147C, strain pex11, stronger effect = lower value 0.962 | S. cerevisiae deletion strains, locus YOR061W, strain CKA2, stronger effect = lower value 0.971 | S. cerevisiae deletion strains, locus YOR069W, strain VPS5, stronger effect = lower value 0.973 | S. cerevisiae deletion strains, locus YOR136W, strain idh2, stronger effect = lower value 0.992 | S. cerevisiae deletion strains, locus YOR144C, strain elg1, stronger effect = lower value 0.993 | S. cerevisiae deletion strains, locus YOR231W, strain MKK1, stronger effect = lower value 0.999 | S. cerevisiae deletion strains, locus YOR316C, strain cot1, stronger effect = lower value 0.984 | [14] 0.998 | [15] 0.974 | S. cerevisiae deletion strains, locus YPL256C, strain CLN2, stronger effect = lower value 0.97 | S. cerevisiae deletion strains, locus YPR119W, strain clb2, stronger effect = lower value 0.989 | S. cerevisiae deletion strains, locus YPR141C, strain kar3, stronger effect = lower value 0.988 | S. cerevisiae deletion strains, locus YPR163C, strain tif3, stronger effect = lower value 0.955 | S. cerevisiae deletion strains, locus YPR167C, strain met16, stronger effect = lower value 0.987 | S. cerevisiae deletion strains, strain wtn01, stronger effect = lower value 0.905
